Measured values from PubChem BioAssay (Tox21).
Where “and” joins values, the source holds several entries; their conditions need not be identical. Identical values can stand only once. Inconclusive results are not listed. A call without a number means that no potency is given here. Some structures have more than one record in an assay (separate samples or runs), and their calls can disagree. Calls of active or inactive are those of the source. Unless noted, the call rests on the fitted dose curve; in most records, active means well fitted curve in the direction sought with a large enough effect in the repeat runs; inconclusive means weak or mixed curves; inactive means no such curve, though single readings can be large; an effect the other way counts as inactive or inconclusive.

Assays:
[1] = molecular target: Cytochrome P450 2D6 (Homo sapiens) (UniProt P10635); experiment: Cytochrome P450 Family 2 Subfamily D Member 6 (CYP2D6) small molecule antagonists: luciferase reporter qHTS assay (AID 1671196); further: nearly all actives have a fitted effect of over 50% in size; further: potency means the concentration at half of the fitted maximal effect
Cytochrome P450 2D6 (Homo sapiens), sequence (P10635 whole entry, looked up): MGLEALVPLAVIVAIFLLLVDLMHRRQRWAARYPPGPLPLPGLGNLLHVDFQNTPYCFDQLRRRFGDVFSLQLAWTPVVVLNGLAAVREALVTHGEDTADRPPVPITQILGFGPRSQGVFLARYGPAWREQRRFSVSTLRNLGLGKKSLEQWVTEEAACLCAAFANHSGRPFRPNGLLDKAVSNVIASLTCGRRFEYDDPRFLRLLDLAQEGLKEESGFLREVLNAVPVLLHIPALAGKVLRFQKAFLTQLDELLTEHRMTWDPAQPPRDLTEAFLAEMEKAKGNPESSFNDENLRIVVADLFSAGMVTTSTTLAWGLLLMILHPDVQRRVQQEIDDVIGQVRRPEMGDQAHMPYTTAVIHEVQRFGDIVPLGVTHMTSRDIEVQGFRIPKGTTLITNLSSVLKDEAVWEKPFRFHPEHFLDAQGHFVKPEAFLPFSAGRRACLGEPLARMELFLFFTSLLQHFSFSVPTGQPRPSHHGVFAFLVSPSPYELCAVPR
In short: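 P450-Glo format: CYP2D6 converts a proluciferin substrate to luciferin in an NADPH-driven reaction lasting 1 h at room temperature. Light output, proportional to CYP2D6 activity, reflects interference by test chemicals.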

[2] = molecular target: Cytochrome P450 2C19 (Homo sapiens) (UniProt P33261); experiment: Cytochrome P450 Family 2 Subfamily C Member 19 (CYP2C19) small molecule antagonists: luciferase reporter qHTS assay (AID 1671197); further: nearly all actives have a fitted effect of over 65% in size; further: potency means the concentration at half of the fitted maximal effect
Cytochrome P450 2C19 (Homo sapiens), sequence (P33261 whole entry, looked up): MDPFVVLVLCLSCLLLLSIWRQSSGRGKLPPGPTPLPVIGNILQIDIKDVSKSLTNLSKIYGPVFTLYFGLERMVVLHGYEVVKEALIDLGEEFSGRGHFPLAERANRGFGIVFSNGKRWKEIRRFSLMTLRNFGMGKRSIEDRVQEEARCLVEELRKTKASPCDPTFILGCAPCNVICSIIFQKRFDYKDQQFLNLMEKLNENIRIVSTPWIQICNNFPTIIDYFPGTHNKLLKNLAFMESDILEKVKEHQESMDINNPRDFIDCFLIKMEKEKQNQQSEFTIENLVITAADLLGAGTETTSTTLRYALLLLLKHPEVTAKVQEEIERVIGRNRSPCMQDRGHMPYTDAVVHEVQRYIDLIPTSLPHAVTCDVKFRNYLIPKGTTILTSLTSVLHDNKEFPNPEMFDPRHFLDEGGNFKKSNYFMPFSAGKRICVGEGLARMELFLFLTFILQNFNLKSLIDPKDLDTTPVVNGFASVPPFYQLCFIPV
In short: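 P450-Glo CYP2C19 system: enzyme-substrate mix with compound 10 min at room temperature, then NADPH regeneration solution, 1 h at 37C. Proluciferin-to-luciferin conversion detected by luminescence after 20 min with detection reagent; ketoconazole as positive control.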

[3] = molecular target: Cytochrome P450 2C9 (Homo sapiens) (UniProt P11712); experiment: Cytochrome P450 Family 2 Subfamily C Member 9 (CYP2C9) small molecule antagonists: luciferase reporter qHTS assay (AID 1671198); further: nearly all actives have a fitted effect of over 50% in size; further: potency means the concentration at half of the fitted maximal effect
Cytochrome P450 2C9 (Homo sapiens), sequence (P11712 whole entry, looked up): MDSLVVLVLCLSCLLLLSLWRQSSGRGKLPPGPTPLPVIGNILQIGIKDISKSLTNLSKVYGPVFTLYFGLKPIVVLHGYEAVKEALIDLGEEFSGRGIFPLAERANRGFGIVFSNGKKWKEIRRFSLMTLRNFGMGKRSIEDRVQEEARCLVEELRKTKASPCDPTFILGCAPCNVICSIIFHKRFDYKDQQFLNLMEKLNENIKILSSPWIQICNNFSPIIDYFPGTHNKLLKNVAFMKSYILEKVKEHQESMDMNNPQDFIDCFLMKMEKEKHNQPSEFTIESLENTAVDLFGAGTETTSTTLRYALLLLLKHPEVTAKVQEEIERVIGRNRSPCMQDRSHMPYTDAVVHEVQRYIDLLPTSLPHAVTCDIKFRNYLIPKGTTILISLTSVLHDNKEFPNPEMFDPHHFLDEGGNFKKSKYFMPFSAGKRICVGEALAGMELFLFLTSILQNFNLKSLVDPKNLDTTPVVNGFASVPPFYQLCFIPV
In short: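 CYP2C9 activity was measured with a P450-Glo proluciferin substrate. Enzyme–substrate mix was held with compound for 10 min at room temperature, then NADPH regeneration solution was added for 1 h at 37C. Luciferin product was read as luminescence.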

[4] = molecular target: Cytochrome P450 1A2 (Homo sapiens) (UniProt P05177); experiment: Cytochrome P450 Family 1 Subfamily A Member 2 (CYP1A2) small molecule antagonists: luciferase reporter qHTS assay (AID 1671199); further: nearly all actives have a fitted effect of over 50% in size; further: potency means the concentration at half of the fitted maximal effect
Cytochrome P450 1A2 (Homo sapiens), sequence (P05177 whole entry, looked up): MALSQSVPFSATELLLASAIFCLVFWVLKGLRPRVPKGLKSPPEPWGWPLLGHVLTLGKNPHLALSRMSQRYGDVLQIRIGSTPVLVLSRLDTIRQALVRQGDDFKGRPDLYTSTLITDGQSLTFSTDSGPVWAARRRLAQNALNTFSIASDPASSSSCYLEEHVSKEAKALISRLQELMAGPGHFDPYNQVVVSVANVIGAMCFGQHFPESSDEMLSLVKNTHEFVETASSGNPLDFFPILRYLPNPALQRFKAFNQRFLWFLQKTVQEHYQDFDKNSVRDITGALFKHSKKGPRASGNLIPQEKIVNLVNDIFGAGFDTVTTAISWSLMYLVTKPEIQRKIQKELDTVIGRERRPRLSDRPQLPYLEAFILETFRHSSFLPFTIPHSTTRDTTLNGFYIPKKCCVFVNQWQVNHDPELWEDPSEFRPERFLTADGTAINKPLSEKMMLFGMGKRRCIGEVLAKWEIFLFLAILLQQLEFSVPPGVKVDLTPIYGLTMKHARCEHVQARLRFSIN
In short: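 Inhibition of CYP1A2 conversion of proluciferin to luciferin, detected by luminescence. Reaction run 1 h at room temperature with NADPH regeneration after brief compound preincubation.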

[5] = molecular target: Voltage-gated inwardly rectifying potassium channel KCNH2 (Homo sapiens) (UniProt Q12809); experiment: Human Ether-a-go-go-Related Gene (hERG) channel small molecule antagonists: fluorescence cell-based qHTS assay (AID 1671200); further: nearly all actives have a fitted effect of over 50% in size; further: potency means the concentration at half of the fitted maximal effect
Voltage-gated inwardly rectifying potassium channel KCNH2 (Homo sapiens), sequence (Q12809 whole entry, looked up): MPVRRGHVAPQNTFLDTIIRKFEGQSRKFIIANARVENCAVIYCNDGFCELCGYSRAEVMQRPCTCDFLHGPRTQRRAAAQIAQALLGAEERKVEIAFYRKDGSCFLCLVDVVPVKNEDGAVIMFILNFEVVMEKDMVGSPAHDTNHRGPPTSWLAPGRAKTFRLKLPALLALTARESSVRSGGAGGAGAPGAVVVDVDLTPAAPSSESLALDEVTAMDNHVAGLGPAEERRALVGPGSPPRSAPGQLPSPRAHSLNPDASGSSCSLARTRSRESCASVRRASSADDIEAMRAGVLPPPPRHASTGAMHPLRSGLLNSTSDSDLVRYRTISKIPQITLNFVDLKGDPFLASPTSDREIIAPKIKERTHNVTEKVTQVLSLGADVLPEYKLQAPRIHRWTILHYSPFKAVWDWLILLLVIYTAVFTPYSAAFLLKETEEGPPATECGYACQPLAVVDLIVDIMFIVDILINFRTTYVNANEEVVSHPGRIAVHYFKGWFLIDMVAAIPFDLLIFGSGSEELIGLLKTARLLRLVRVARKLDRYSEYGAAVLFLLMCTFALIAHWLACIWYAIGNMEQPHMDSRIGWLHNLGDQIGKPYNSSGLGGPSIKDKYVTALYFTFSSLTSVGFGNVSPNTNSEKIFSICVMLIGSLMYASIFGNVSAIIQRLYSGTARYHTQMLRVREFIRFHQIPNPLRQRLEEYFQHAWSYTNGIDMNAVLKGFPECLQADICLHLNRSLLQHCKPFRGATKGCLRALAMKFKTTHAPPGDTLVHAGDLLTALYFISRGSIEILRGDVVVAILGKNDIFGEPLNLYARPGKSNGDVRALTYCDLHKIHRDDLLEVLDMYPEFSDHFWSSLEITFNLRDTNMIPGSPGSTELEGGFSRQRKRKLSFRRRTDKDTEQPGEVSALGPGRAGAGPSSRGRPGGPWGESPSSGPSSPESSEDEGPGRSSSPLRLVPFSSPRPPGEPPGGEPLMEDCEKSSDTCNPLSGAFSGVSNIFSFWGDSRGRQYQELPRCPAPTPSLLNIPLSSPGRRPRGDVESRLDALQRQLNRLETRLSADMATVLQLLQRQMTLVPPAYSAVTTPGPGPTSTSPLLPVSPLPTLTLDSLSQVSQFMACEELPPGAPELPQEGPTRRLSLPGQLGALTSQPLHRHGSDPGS
In short: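 Measured: Tl+ flux via fluorescence (480/540 nm) in hERG-expressing U2OS cells after 1 h dye loading at room temperature.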

[6] = molecular target: Cytochrome P450 3A4 (Homo sapiens) (UniProt P08684); experiment: Cytochrome P450 Family 3 Subfamily A Member 4 (CYP3A4) small molecule antagonists: luciferase reporter qHTS assay (AID 1671201); further: nearly all actives have a fitted effect of over 50% in size; further: potency means the concentration at half of the fitted maximal effect
Cytochrome P450 3A4 (Homo sapiens), sequence (P08684 whole entry, looked up): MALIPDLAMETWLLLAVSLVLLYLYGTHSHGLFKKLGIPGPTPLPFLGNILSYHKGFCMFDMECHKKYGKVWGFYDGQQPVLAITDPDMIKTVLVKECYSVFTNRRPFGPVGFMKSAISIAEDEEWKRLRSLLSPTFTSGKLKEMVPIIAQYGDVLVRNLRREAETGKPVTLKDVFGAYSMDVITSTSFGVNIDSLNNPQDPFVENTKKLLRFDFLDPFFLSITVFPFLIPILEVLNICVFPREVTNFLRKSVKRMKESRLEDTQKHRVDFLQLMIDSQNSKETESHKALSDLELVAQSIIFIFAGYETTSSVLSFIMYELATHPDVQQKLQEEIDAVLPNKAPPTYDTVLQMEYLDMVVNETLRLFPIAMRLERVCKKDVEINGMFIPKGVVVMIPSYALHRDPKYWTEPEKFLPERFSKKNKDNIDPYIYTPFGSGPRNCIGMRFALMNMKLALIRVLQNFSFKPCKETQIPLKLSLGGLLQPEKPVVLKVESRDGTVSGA
In short: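 Setup: enzyme-substrate mix, compound pin transfer, 10 min RT. Reaction: NADPH regeneration solution, 1 h RT. Readout: detection reagent stops turnover, luminescence measured after 20 min, expressed in relative luminescence units.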

[7] = molecular target: Acetylcholinesterase (Homo sapiens) (UniProt P22303); experiment: Acetylcholinesterase (AChE) small molecule antagonists: enzyme-based qHTS assay with human liver microsomes (AID 1347399; calls by dose curve; further: nearly all actives have a fitted effect of over 60% in size); details: Potency: qHTS inhibition; outcome: qHTS inhibition
Acetylcholinesterase (Homo sapiens), sequence (P22303 whole entry, looked up): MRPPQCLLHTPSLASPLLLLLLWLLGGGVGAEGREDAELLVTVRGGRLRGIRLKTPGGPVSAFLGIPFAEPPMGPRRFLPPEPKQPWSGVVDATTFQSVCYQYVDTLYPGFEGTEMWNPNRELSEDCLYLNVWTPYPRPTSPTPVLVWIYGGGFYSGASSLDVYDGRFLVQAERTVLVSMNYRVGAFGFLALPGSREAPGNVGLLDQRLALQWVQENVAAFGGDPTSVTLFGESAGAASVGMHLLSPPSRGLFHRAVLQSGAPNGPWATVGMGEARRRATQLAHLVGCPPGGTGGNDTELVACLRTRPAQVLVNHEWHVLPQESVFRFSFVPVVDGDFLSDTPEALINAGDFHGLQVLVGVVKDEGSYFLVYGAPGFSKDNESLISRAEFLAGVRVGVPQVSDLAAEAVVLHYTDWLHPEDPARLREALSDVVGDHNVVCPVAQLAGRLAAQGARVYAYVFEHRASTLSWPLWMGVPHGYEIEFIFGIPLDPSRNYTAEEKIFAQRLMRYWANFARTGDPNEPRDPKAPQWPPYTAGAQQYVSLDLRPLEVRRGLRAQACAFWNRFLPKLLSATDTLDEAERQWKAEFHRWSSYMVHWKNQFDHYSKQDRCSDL
In short: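 Recombinant human AChE (50 mU/mL in the enzyme mix) and human liver microsomes (0.25 mg/mL final) were preincubated with compound and NADPH (0.25 mg/mL final) for 30 min at 37 C. Acetylthiocholine/DTNB was then added; thiocholine was read colorimetrically after 10 min at room temperature.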

| SMILES | Potency [1] | Potency [2] | Potency [3] | Potency [4] | Potency [5] | Potency [6] | Potency [7] |
| --- | --- | --- | --- | --- | --- | --- | --- |
| Cc1ccc(N)c(C)c1 | inactive and 896 nM (active) | 39.5 µM (active) and 7.12 µM (active) | 35.7 µM (active) | 11.1 µM (active) and 2.83 µM (active) | inactive | 40 µM (active) | – |
| O=C(O)c1cc(I)cc(I)c1I | – | – | 13.6 µM (active) | – | inactive | inactive | inactive |
| C[C@]12C=CC3=C4CCC(=O)C=C4CC[C@H]3[C@@H]1CC[C@@H]2O | – | – | 35.3 µM (active) and 30.1 µM (active) | 39.7 µM (active) | inactive | – | inactive |
| O=P(OCC(Br)CBr)(OCC(Br)CBr)OCC(Br)CBr (centres undefined) | 20.3 µM (active) and 26.8 µM (active) | 3.6 µM (active) and 4.25 µM (active) | 16.1 µM (active) and 16.9 µM (active) | 7.19 µM (active) and 9.52 µM (active) | 12.5 µM (active) and 18.5 µM (active) | 2.55 µM (active) and 7.56 µM (active) | – |
| Clc1ccc(Cl)c(Cl)c1 | – | – | – | – | inactive | – | – |
| CCOc1cccc(C2(N3CCN(c4ccccc4)CC3)CCC(C)CC2)c1 (centres undefined) | inactive | inactive | – | 20 µM (active) | inactive | – | – |
| CCC1(CCC(C)C)C(=O)NC(=O)NC1=O | – | – | – | – | inactive | – | – |
| O=C(O)CCCOc1ccc(Cl)cc1Cl | – | – | – | – | inactive | – | – |
| COc1ccccc1N1CCNCC1 | inactive | inactive | inactive | inactive | inactive | inactive | – |
| Cc1cnc(C2=NC(C)(C(C)C)C(=O)N2)c(C(=O)O)c1 (centres undefined) | inactive | – | inactive | inactive | inactive | inactive | – |
| Cc1ncc(C[n+]2csc(CCO)c2C)c(N)n1 | – | – | – | – | inactive | – | – |
| CN1C(=O)CN=C(c2ccccc2)c2cc([N+](=O)[O-])ccc21 | inactive | inactive | – | inactive | inactive | – | – |
| CN(C)C(=O)Nc1cccc(OC(=O)NC(C)(C)C)c1 | inactive | inactive | inactive | 39.9 µM (active) | inactive | inactive | – |
| CC1(C)CC(=O)CC(C)(C)N1[O] | inactive | inactive | inactive | inactive | inactive | inactive | – |
| O=C(O)C(F)(F)C(F)(F)C(F)(F)C(F)(F)C(F)(F)C(F)(F)C(F)(F)C(F)(F)F | inactive | 71 µM (active) | 1.78 µM (active) | inactive | inactive | inactive | – |
| CCCC1CCCCN1 (centres undefined) | – | inactive | inactive | inactive | inactive | inactive | – |
| C=CC(C)(CCC=C(C)C)OC(=O)c1ccccc1N (centres undefined) | – | – | – | – | inactive | – | – |
| COc1ccc(C(O)(c2cncnc2)C2CC2)cc1 (centres undefined) | – | 20 µM (active) | 63.3 µM (active) | – | inactive | 0.894 µM (active) | – |
| CC(=O)NNc1ccccc1 | – | – | – | – | inactive | – | – |
| COCc1cnc(C2=NC(C)(C(C)C)C(=O)N2)c(C(=O)O)c1 (centres undefined) | inactive | – | 35.6 µM (active) | – | inactive | inactive | – |
| CC(Cl)C(=O)O (centres undefined) | – | inactive | inactive | inactive | inactive | inactive | – |

| SMILES | Potency [1] | Potency [2] | Potency [3] | Potency [4] | Potency [5] | Potency [6] | Potency [7] |
| --- | --- | --- | --- | --- | --- | --- | --- |
| C[N+](C)(C)CC1CO1 (centres undefined) | inactive | inactive | inactive | – | inactive | inactive | – |
| O=C(NC(=O)c1cc(F)c(F)cc1Cl)Nc1cc(F)ccc1N1CCC(C(=O)O)CC1 | inactive | inactive | – | inactive | inactive | inactive | – |
| COC(=O)C1(O)c2ccccc2-c2ccccc21 | inactive | 79.6 µM (active) | – | 25.2 µM (active) | – | – | – |
| C=CCSSCC=C | inactive | 7.96 µM (active) | – | 31.7 µM (active) | inactive | inactive | – |
| C[CH2][Hg][S]c1ccccc1C(=O)O | – | – | – | – | inactive | – | – |
| C[C@@H]1C[C@@H]([C@H](O)CC2CC(=O)NC(=O)C2)C(=O)[C@@H](C)C1 | – | – | – | – | inactive | – | – |
| O=C(O)C(O)C(O)C(=O)O (centres undefined) | – | – | – | – | inactive | – | – |
| COc1ccc(C(=O)c2c(C)n(CCN3CCOCC3)c3ccccc23)cc1 | 15.5 µM (active) | 34.7 µM (active) | 12.3 µM (active) | – | inactive | – | – |
| CCNC(=O)NC(=O)/C(C#N)=N/OC | inactive | inactive | – | – | inactive | inactive | – |
| FC(Cl)(Cl)C(F)(Cl)Cl | inactive | inactive | inactive | – | inactive | inactive | – |
| COP(=O)(OC)OC(Br)C(Cl)(Cl)Br (centres undefined) | 40 µM (active) and 39.9 µM (active) | 7.98 µM (active) and 17.8 µM (active) | 25.2 µM (active) and 22.4 µM (active) | 35.6 µM (active) | inactive | 79.8 µM (active) and inactive | – |
| CC(C)(C)OOC(C)(C)CCC(C)(C)OOC(C)(C)C | inactive | inactive | – | inactive | inactive | inactive | – |
| [Cl-].[Cl-].[Hg+2] | – | – | – | – | 38.7 µM (active) and 6.92 µM (active) | – | – |
| c1ccc2c(c1)-c1cccc3cccc-2c13 | – | – | – | – | inactive | – | – |
| CC1(C)[C@H](C(=O)O[C@H](C#N)c2cccc(Oc3ccccc3)c2)[C@@H]1C=C(Br)Br | inactive | 5.87 µM (active) and 7.1 µM (active) | 1.86 µM (active) and 3.99 µM (active) | inactive | inactive | inactive | – |
| O=C(NCNC(=O)NC1C(=O)NC(=O)N1CO)NC1C(=O)NC(=O)N1CO (centres undefined) | – | – | – | – | inactive | – | – |
| CC(C)(C#N)C(C)(C)C#N | inactive | inactive | inactive | – | inactive | inactive | – |
| CCCCC1C(=O)NC(=O)N(C2CCCCC2)C1=O (centres undefined) | inactive | 27.5 µM (active) | – | inactive | inactive | inactive | – |
| CCN(C(C)=O)c1cccc(-c2ccnc3c(C#N)cnn23)c1 | inactive | 27.5 µM (active) | – | inactive | inactive | – | – |
| CCOP(=S)(OCC)SCSc1cc(Cl)ccc1Cl | inactive | inactive | inactive | inactive | inactive | inactive | – |
| O=C(O)c1cc(Cl)ccc1Cl | – | 79.3 µM (active) | – | 39.7 µM (active) | inactive | inactive | – |
